In PubChem BioAssay AID1053144 (Broad Institute, 2014):
Hit rate of the full screen: of about 3,400 compounds, about 160 (4.7%) were called active.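 Rule for the calls: active = fitted curve reaches 30% activation at a concentration no higher than the top valid tested dose, luminescence rising; inconclusive = no clear call, values can overlap the other calls; inactive = signal moving opposite to the expected increase, plus the rest.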 A selection follows. Measured potencies and affinities stand elsewhere.

Experiment: TCF/LEF reporter activation in neural progenitors – cell-based, iPS-derived NPC, luciferase, Wnt3a, cherry-pick, dose response (AID 1053144);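 note: Wnt3a stimulus is conditioned medium from Wnt3a-transfected mouse L cells at 5% in well; 0% = neutral control wells and 100% = CHIR-99021 positive control wells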
Settings: Wnt3a EC25, 24 h; series mostly up to 26 µM; activation: at the top concentration

activation, inactive:
CC1CCCCN1C(=O)c1cc(-c2ccc3c(c2)OCO3)on1 (stereo unspecified) 9.54%, Oc1oc(-c2ccc(Br)cc2)nc1/C=N/c1ccccn1 8.38%, Cc1cccc(N2CC(C(=O)NC3CCCCCC3)CC2=O)c1C (stereo unspecified) -1.43%, CCCC(=O)Nc1nc2ccc(OCC)cc2s1 16.3%, COc1ccc2sc(NC(C)=O)nc2c1 11%, COCC(=O)Nc1nc2ccc(C)cc2s1 6.09%, CCC(=O)Nc1nc2cc(OC)ccc2s1 13.7%, Cc1ccc(-c2cn3c(=O)cc(C)[nH]c3n2)cc1 12.7%, CCN(CC)S(=O)(=O)c1ccc(NS(=O)(=O)c2cccc(C)c2)cc1 9.12%, Cc1ccc(/C=N/Nc2ncnc3nc[nH]c23)cc1 12.2%, Cc1cccc(N2CCN(C(=O)CCCOc3ccccc3)CC2)c1C 6.59%, CCN1C(=O)CCN(C2CCCC2)c2nc(Nc3ccc(C(=O)NC4CCN(C)CC4)cc3OC)ncc21 4.88%, CC(=O)Nc1ccc(C(=O)COC(=O)C2CC2C)c(F)c1 (stereo unspecified) 3.26%, Fc1ccc(-c2ccc3c(n2)CCCN3Cc2ccccn2)cc1 9.57%, O=C(Nc1ccccc1N1CCN(c2ccccc2)CC1)c1ccccc1 -3.36%, O=C(NC(=O)c1ccccc1)Nc1ccccc1O 4.25%, Oc1[nH]c2ccccc2c1C=Nc1ccc2c(c1)OCO2 14.2%, COc1ccccc1C(=O)N(C)c1nnc(-c2ccccc2)s1 17.6%, CCOc1cccc(C(=O)Nc2ccc3c(c2)OCCO3)c1 5.21%, c1ccc2oc(-c3ccn[nH]3)cc2c1 10.9%, CCNc1nc(-c2cc3ccccc3o2)cs1 2.6%, Oc1ccc(Cl)cc1CNc1nccs1 10.9%, CN(C)c1ccc(/C=N/NC(=O)c2ccn(C)n2)cc1 13.3%, O=C(NCCc1cccs1)C1CC(c2ccccc2[N+](=O)[O-])=NO1 (stereo unspecified) 9.24%, Clc1ccccc1CSc1nc2ccncc2[nH]1 8.37%, CC(=O)Nc1ccc2nc(-c3ccccn3)[nH]c2c1 3.19%, c1ccc(-c2ccc(-c3ccccn3)s2)nc1 13.1%, NC(=O)c1ccccc1OCc1nc2ccccc2s1 8.49%, Cc1ccc(NC(=O)c2cc3c(s2)CCCC3)cc1 16.9%, COc1ccc(-c2cc(-c3ccc(OC)cc3)[nH]n2)cc1 3.32%, COc1ccc2cc(-c3ccccc3)ncc2c1 11.6%, Cc1ccc(C)c(NC(=O)c2cc3ccccn3n2)c1 10.6%, O=C(Nc1ccc(Br)cc1)c1cc2ccccn2n1 9.98%, Clc1ccc(-n2nnc(-c3cccnc3)n2)cc1Cl 9.11%, O=C(Nc1ccc(F)cc1F)c1csc(-c2cccs2)n1 8.48%, Cc1nc([N+](=O)[O-])cn1CC(O)c1ccc(Cl)cc1 (stereo unspecified) 0.757%, Nc1c(C(=O)c2ccccc2)oc2ccc(Br)cc12 5.38%, COc1ccc(C(=O)c2oc3ccc(OC)cc3c2N)cc1 9.38%, COc1ccc(C(=O)Nc2ccc3c(c2)nc2n3CCSC2)cc1 12.5%, Cc1ccc2cc(C#N)c(SCC(=O)N3CCCC3)nc2c1 8.83%, NC(=O)C(=O)N/N=C1\CCc2ccccc21 10.6%, CC(=O)Nc1cccc(NC(=O)CCCC(=O)O)c1 -0.366%, O=C(CC(=O)c1ccccc1)Nc1ccccc1 12.6%, CC(C)c1ccc(Nc2nnc(SCC(=O)NCC3CCCO3)s2)cc1 (stereo unspecified) 16.7%, CCCc1cc(C(=O)Nc2cccnc2)no1 10.9%, CCCc1cc(C(=O)Nc2cccc(Cl)c2)no1 5.04%, O=C(Nc1ccc(N2CCCCC2)cc1)c1cncc(Br)c1 15.3%, Nc1c(-c2cccc(Cl)c2)cnc2c(-c3ccccc3)cnn12 4.5%, Cc1occc1C(=O)N/N=C/c1ccc2c(c1)OCO2 2.18%, O=C(NN=Cc1ccc2c(c1)OCO2)c1ccccc1 18.2%, CCOC(=O)c1ccc(-c2ccc(C=O)o2)cc1 7.08%, CCOC(=O)c1ccc(NC(=O)N(CC)CC)cc1 11.7%, O=C(Nc1ccc2c(c1)OCCO2)c1cncc(Br)c1 6.75%, C=CCn1c(C)cc(C(=O)CSc2nc3ccccc3o2)c1C 2.6%, COc1cc(C2C3=C(CC(C)(C)CC3=O)Nc3c2c(=O)[nH]c(=O)n3Cc2ccccc2)ccc1O (stereo unspecified) 3.49%, O=C(c1ccc(Br)cc1)c1coc2ccc(O)cc12 18.8%, CC(=O)Oc1ccc2occ(C(=O)c3cccs3)c2c1 17.3%, COc1ccc(C(=O)NN/C(=N/S(=O)(=O)c2ccc(C)cc2)c2ccccc2)cc1 7.8%, Cc1[nH]c2ccc(F)cc2c1CCN1C(=O)OC(C)(C)C1(C)O (stereo unspecified) 5.62%, COc1cc(/C=C/C(=O)N2CCC=CC2=O)cc(OC)c1OC -6.11%, COc1ccc(C(=O)O/N=C(\N)c2ccccc2)cc1OC 11.8%, Oc1ccc(-c2cn3ccccc3n2)cc1 23.2%, CC(=O)Nc1ccccc1OCC(=O)c1ccc2c(c1)OCO2 9.06%, Clc1ccccc1/C=C/c1nc(-c2cccnc2)no1 6.34%, C(=C\c1nc(-c2ccncc2)no1)/c1ccccc1 9.12%, COc1ccc2[nH]cc(/C=C/C(=O)c3ccccc3)c2c1 20.3%, Cc1ccc(NC(=O)C(=O)c2c[nH]c3ccccc23)cc1 9.92%, Cc1cccc2cc(/C=N/Nc3ccc(C(=O)O)cc3)c(Cl)nc12 8.76%, Brc1ccccc1-n1nnc(-c2cnc3ccccc3c2)n1 3.75%, COc1ccc(-c2ccc(SCC(=O)Nc3nnc(C)s3)nn2)cc1 3.75%, COc1ccc(C(=O)Nc2cc(C)on2)cc1 4.98%, O=C(COc1ccc([N+](=O)[O-])cc1Cl)N1CCc2ccccc21 5.95%, O=C(COc1ccc2c(c1)CCC2)N1CCc2ccccc21 16.6%, O=C(Nc1ccccc1O)c1csc2c1CCCC2 6.88%, O=C(Nc1ccccn1)C(=O)Nc1ccccn1 7.92%, Cc1cc(SCC(=O)c2ccc(Cl)cc2)nc(=O)[nH]1 8.19%, O=C(Nc1nc(-c2ccccn2)cs1)C12CC3CC(CC(O)(C3)C1)C2 8.62%, CCC(C)NC(=O)c1cc(-c2ccc3c(c2)OCO3)on1 (stereo unspecified) 13.7%, c1ccc(N=NC2=NN(c3ccccc3)CS2)cc1 11.2%, O=c1c(N=Nc2ccccc2)c[nH]n1-c1ccccc1 14.2%, CCc1ccc(C(=O)CCC(=O)Nc2ccc(OC)c(S(=O)(=O)N3CCCCC3)c2)cc1 5.78%
